Assay results reported in PubChem BioAssay (NCI).
About 83,000 compounds went through this panel and 20% of them were active in at least one assay; those are over-represented in the sample as a whole.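 Activity criterion: percent growth below 10, measured after cells in 96-well plates were exposed to a single compound concentration for 48 hours.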 Activity calls are given as the source filed them.

What was measured:
Test in all cases: NCI-60 one-dose screen, 48 h (100 = growth as untreated, 0 = no growth, -100 = all killed)
Conditions in all cases: 10 µM unless noted
[1] = tested on: SR leukemia
[2] = tested on: RPMI-8226 leukemia
[3] = tested on: OVCAR-8 ovarian
[4] = tested on: OVCAR-5 ovarian
[5] = tested on: OVCAR-4 ovarian
[6] = tested on: SK-OV-3 ovarian
[7] = tested on: IGROV1 ovarian
[8] = tested on: OVCAR-3 ovarian
[9] = tested on: HS 578T breast
[10] = tested on: NCI/ADR-RES ovarian
[11] = tested on: T-47D breast
[12] = tested on: BT-549 breast
[13] = tested on: MDA-MB-435 melanoma
[14] = tested on: SW-620 colon
[15] = tested on: MCF7 breast
[16] = tested on: HCT-116 colon
[17] = tested on: HCC-2998 colon
[18] = tested on: KM12 colon

Measured: growth

CN(C)Cc1ccc(NC(=O)c2cncc(C#Cc3cnc(N)c4ncccc34)c2)cc1F
active: [1] 2.94% | [3] -18% | [5] -71.3% | [13] -89.3% | [15] -46% | [18] -83.3%
inactive: [2] 35.6% | [4] 123% | [6] 112% | [7] 100% | [8] 87.9% | [9] 87.3% | [10] 56.9% | [11] 105% | [12] 132% | [14] 96.9% | [16] 81.4% | [17] 91%

Cc1ccccc1Cn1cnc2ccc(-c3cc(NC(=O)c4ccc(NC5CCN(C)CC5)cc4)n[nH]3)cc21
inactive: [1] 52.9% | [2] 77.1% | [3] 104% | [4] 69.9% | [5] 62.5% | [6] 75.7% | [7] 26.5% | [8] 99.8% | [10] 104% | [11] 92.2% | [12] 68.2% | [13] 61% | [14] 93.1% | [15] 77.1% | [16] 48.8% | [17] 90.5% | [18] 39.6%
active: [9] 2.06%

CCOC(=O)c1cn2ncnc(Oc3ccc(NC(=O)NC4CCCCC4)c(Cl)c3)c2c1C
inactive: [1] 73.8% | [2] 90.9% | [3] 74% | [4] 93.5% | [6] 108% | [7] 81.4% | [8] 109% | [9] 36.1% | [10] 59% | [11] 85% | [12] 90.4% | [13] 85.6% | [14] 81.6% | [15] 51.7% | [16] 81.4% | [17] 94.6% | [18] 96.9%
active: [5] -0.664%

COc1ccc(C2c3sc4c(F)cccc4c3Oc3nc[nH]c(=O)c32)cc1 (stereo not drawn)
inactive: [1] 75.9% | [2] 69.3% | [3] 89% | [4] 83.6% | [5] 85.4% | [6] 97.4% | [7] 45.7% | [8] 88.5% | [9] 83.1% | [10] 84.4% | [11] 70.5% | [12] 84.6% | [13] 82.1% | [14] 89.7% | [15] 45.7% | [16] 79.9% | [17] 91.7% | [18] 81.7%

CC/C(=C(/c1ccc(Cl)cc1)c1ccc(OCCN2CCCC2)cc1)c1ccc(OC)cc1
inactive: [2] 12.2% | [3] 69.4% | [4] 72.9% | [5] 72.6% | [6] 101% | [7] 81.8% | [8] 78.7% | [9] 100% | [10] 66.7% | [11] 43.7% | [12] 85.8% | [13] 73.5% | [14] 60.2% | [15] 18.5% | [16] 65.9% | [17] 71.1% | [18] 56%
active: [1] -16.1%

O=S(=O)(Nc1ccc(Cl)cc1)c1ccc(-c2cnc(C3CC3)o2)cc1
active: [1] 9.93% | [8] -17.3% | [9] 4.3% | [10] 4.42% | [13] -3.04%
inactive: [2] 15% | [3] 29.2% | [4] 43.9% | [5] 63.7% | [6] 30.2% | [7] 33% | [11] 22.6% | [12] 51.8% | [14] 17.4% | [15] 18.7% | [16] 21.2% | [17] 40.3% | [18] 20.9%

COc1ccc(C(c2cc(OC)c(OC)c(OC)c2)N2CCN(c3ccccc3)CC2)cc1 (stereo not drawn)
inactive: [1] 33.2% | [2] 89.3% | [3] 99.1% | [4] 102% | [5] 89.9% | [6] 78.5% | [7] 72.7% | [8] 90.1% | [9] 101% | [10] 85.9% | [11] 81.8% | [12] 93.6% | [14] 74.1% | [15] 72.8% | [16] 62.8% | [17] 93.3% | [18] 65.1%
active: [13] 9.02%

Cc1ccc(/C=N/Nc2nc(Nc3ccccc3)nc(-n3nc(C)cc3C)n2)cc1
active: [7] 5.33% | [11] 7.35% | [12] -5.91%
inactive: [1] 36.2% | [2] 32.9% | [3] 21.6% | [4] 59.5% | [5] 27.6% | [6] 69.3% | [8] 14.3% | [9] 78.9% | [10] 13.1% | [13] 41.8% | [14] 48.8% | [15] 16.4% | [16] 27.6% | [17] 43.1% | [18] 25.6%

CCCCCCCCCCCCCCCCCCOc1ccccc1CC(=O)NCC[N+]1(C)CCCC1
active: [7] -21.5%
inactive: [1] 23% | [2] 52.7% | [3] 49.7% | [4] 22.9% | [5] 42.5% | [6] 77.4% | [8] 39% | [9] 60.7% | [10] 103% | [11] 69.9% | [12] 67.2% | [13] 67.4% | [14] 64.7% | [15] 53.1% | [16] 55.9% | [17] 32.7% | [18] 18.9%

O=C1/C(=C/c2ccc(F)cc2)COc2ccc(O)c(O)c21
inactive: [1] 18.9% | [5] 43% | [6] 69.1% | [9] 21.5% | [15] 17.7% | [17] 19.9%
active: [2] -2.78% | [3] 6.23% | [4] 1.54% | [7] -21.8% | [8] -2.58% | [10] 1.04% | [11] 4.43% | [12] 3.57% | [13] 1.65% | [14] -44.8% | [16] -3.28% | [18] 1.7%

COc1ccc(-c2nnc3n(C)c(=O)c4ccccc4n23)cc1N
inactive: [1] 21.7% | [2] 20% | [3] 33.6% | [4] 45.2% | [5] 59.3% | [6] 22% | [7] 51.9% | [9] 32% | [10] 22.8% | [11] 24.2% | [12] 31.2% | [14] 20.3% | [15] 18.6% | [16] 20.2% | [17] 49.7% | [18] 28.3%
active: [8] 6.12% | [13] -19.6%

COc1ccccc1NC(=O)Cn1cc(CN2CCN(c3ccnc4cc(Cl)ccc34)CC2)nn1
inactive: [1] 92.1% | [2] 50.9% | [3] 93.4% | [4] 82.9% | [5] 94.1% | [6] 86.6% | [7] 90.6% | [8] 101% | [9] 88.5% | [10] 91.5% | [11] 81.7% | [12] 96.8% | [13] 97.6% | [14] 91.9% | [15] 83.5% | [16] 98.3% | [17] 107% | [18] 89.6%

O=C1/C(=C/c2ccc(Cl)cc2)COc2ccc(O)cc21
active: [1] 5.45% | [2] -31.8% | [14] 2.28% | [15] 5.46% | [16] 4.5%
inactive: [3] 77.8% | [4] 88.7% | [5] 84% | [6] 132% | [7] 78.6% | [8] 75.5% | [9] 83.1% | [10] 88.7% | [11] 83.5% | [12] 80.5% | [13] 64.7% | [17] 83.8% | [18] 20.3%

CCCC(=O)NC(c1ccc2c(c1)OCO2)c1ccc2cccnc2c1O (stereo not drawn)
inactive: [2] 13.1% | [4] 34.2% | [5] 14.5% | [6] 14.8% | [8] 36.9% | [9] 58.6% | [11] 19.8% | [12] 34.6% | [13] 26.9% | [14] 25.7% | [16] 11.8% | [17] 38% | [18] 30.6%
active: [1] -16.1% | [3] 9.28% | [7] 5.54% | [10] 3.18% | [15] 5.86%

CC[C@]12C=CCN3CC[C@@]4(c5cc(NC(=O)CCC(=O)OCc6cn(Cc7ccc(F)cc7)nn6)c(OC)cc5N(C)[C@H]4[C@@](O)(C(=O)OC)[C@@H]1OC(C)=O)[C@@H]32
inactive: [1] 94.2% | [2] 104% | [3] 103% | [4] 100% | [5] 98.2% | [6] 90.7% | [7] 108% | [8] 104% | [9] 108% | [10] 109% | [11] 102% | [12] 108% | [13] 101% | [14] 104% | [15] 96.4% | [16] 96.3% | [17] 106% | [18] 103%

CN1C(=O)/C(=C/c2cn(-c3ccccc3)nc2-c2ccccc2)SC1=S
inactive: [1] 109% | [2] 108% | [3] 105% | [4] 106% | [5] 106% | [6] 109% | [7] 107% | [8] 121% | [9] 100% | [10] 98.1% | [11] 96.1% | [12] 106% | [13] 99.5% | [14] 98.8% | [15] 83.6% | [16] 99.8% | [17] 115% | [18] 102%
